The first test deals with T1, ETV2 (Homo sapiens, UniProt O00321 1-342).
T1 sequence: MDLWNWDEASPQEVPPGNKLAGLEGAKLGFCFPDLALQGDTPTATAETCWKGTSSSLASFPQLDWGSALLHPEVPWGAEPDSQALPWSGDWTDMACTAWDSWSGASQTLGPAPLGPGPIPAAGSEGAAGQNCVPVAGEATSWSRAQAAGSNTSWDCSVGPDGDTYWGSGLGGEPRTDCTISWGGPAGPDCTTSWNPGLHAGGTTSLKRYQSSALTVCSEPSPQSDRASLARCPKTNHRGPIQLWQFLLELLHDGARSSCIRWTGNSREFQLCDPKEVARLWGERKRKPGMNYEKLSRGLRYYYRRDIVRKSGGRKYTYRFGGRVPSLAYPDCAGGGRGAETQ
Briefly: DAPPL (digital affinity profiling via proximity ligation, sequencing); 10 mM Tris-HCl pH 7.5, 50 mM NaCl, 1 mM DTT, 4% glycerol, room temperature, 30 min; GST-TFs on glutathione beads, 16-mer random dsDNA library, 0.1% formaldehyde crosslink after washing; high values mean tight binding. The note with it: protein: recombinant; tags: N-terminal GST; dsDNA, one strand shown. The method, boiled down: (§1)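 Each value of binding signal is a hexamer's read frequency for a factor divided by the same hexamer's frequency in the tag-only sample. Barcoded, bead-captured GST fusions of human transcription factors made in yeast were pooled with that sample and incubated with 200 nmole of a random double-stranded 16-mer DNA library in Tris/NaCl/DTT/glycerol buffer at room temperature for 30 min. Washing, 0.1% formaldehyde crosslinking, proximity ligation, PCR and Illumina NextSeq500 sequencing followed.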
As to CGCCGC, the binding signal is 1.03 fold enrichment (6-mer frequency, TF over GST control).
The same measure, in the same setting: under CTGTCA stands 1.19 fold enrichment (6-mer frequency, TF over GST control).
The same measure, in the same setting: with GCCGAC the figure was 1.15 fold enrichment (6-mer frequency, TF over GST control).
Still for that read-out and setting: under GCACAA stands 1.03 fold enrichment (6-mer frequency, TF over GST control); under ACATGT, 1.21 fold enrichment (6-mer frequency, TF over GST control).
Turning to CTGGTC, the binding signal was 1.27 fold enrichment (6-mer frequency, TF over GST control).
For CCAAAC, the binding signal is 1.07 fold enrichment (6-mer frequency, TF over GST control).
On the same count and under the same terms, with ACAGGA the figure was 1.06 fold enrichment (6-mer frequency, TF over GST control).
Turning to AGTGGC, the binding signal is 1.18 fold enrichment (6-mer frequency, TF over GST control).
Consider ACAAAC, for which the binding signal is 1.24 fold enrichment (6-mer frequency, TF over GST control).
Still for that read-out and setting: with CACACG the figure was 1.24 fold enrichment (6-mer frequency, TF over GST control).
Take CCCATC: the binding signal was 1.04 fold enrichment (6-mer frequency, TF over GST control).
Still for that read-out and setting: with CCGGTT the figure was 2.08 fold enrichment (6-mer frequency, TF over GST control); with CAAATG, 1.19 fold enrichment (6-mer frequency, TF over GST control); with CCGGTA, 1.52 fold enrichment (6-mer frequency, TF over GST control).
The same measure, in the same setting: under CATCAC stands 1.11 fold enrichment (6-mer frequency, TF over GST control).
The same measure, in the same setting: under CTGTGC stands 1.25 fold enrichment (6-mer frequency, TF over GST control); under GAAGCG, 1.19 fold enrichment (6-mer frequency, TF over GST control); under CAATGC, 1.21 fold enrichment (6-mer frequency, TF over GST control).
As to GTCACA, the binding signal was 1.01 fold enrichment (6-mer frequency, TF over GST control).

Another test concerns the target T2, ELF3 (Homo sapiens, UniProt P78545 1-371).
T2 sequence: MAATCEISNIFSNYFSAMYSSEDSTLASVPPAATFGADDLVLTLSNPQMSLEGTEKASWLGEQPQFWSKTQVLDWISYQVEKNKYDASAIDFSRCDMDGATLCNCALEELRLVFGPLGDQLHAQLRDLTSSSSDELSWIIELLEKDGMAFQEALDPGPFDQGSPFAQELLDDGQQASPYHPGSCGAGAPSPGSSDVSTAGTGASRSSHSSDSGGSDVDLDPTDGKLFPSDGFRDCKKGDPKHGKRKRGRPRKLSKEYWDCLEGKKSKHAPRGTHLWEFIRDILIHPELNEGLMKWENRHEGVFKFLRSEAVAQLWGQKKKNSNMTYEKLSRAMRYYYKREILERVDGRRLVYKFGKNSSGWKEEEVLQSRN
The description is as above. The note with it: protein: recombinant; tags: N-terminal GST; dsDNA, one strand shown. The procedure, abridged: as §1
Turning to CGGATG, the binding signal was 1.48 fold enrichment (6-mer frequency, TF over GST control).
As to CCATAC, the binding signal is 1.06 fold enrichment (6-mer frequency, TF over GST control).
Still for that read-out and setting: with AACAGG the figure was 1.15 fold enrichment (6-mer frequency, TF over GST control); with GTAACA, 1.27 fold enrichment (6-mer frequency, TF over GST control).
For the sequence GCGCCT, the binding signal is 1.11 fold enrichment (6-mer frequency, TF over GST control).
On the same count and under the same terms, with TGTCCG the figure was 1.48 fold enrichment (6-mer frequency, TF over GST control).
Same read-out and setting: under GCACAT stands 1.11 fold enrichment (6-mer frequency, TF over GST control).
Same read-out and setting: under CGGCAT stands 1.02 fold enrichment (6-mer frequency, TF over GST control).
As to CACTCA, the binding signal was 1.17 fold enrichment (6-mer frequency, TF over GST control).
Regarding GTATGC, the binding signal is 1.1 fold enrichment (6-mer frequency, TF over GST control).
Take CACAAT: the binding signal is 1.19 fold enrichment (6-mer frequency, TF over GST control).
Same read-out and setting: under CGACCG stands 1.27 fold enrichment (6-mer frequency, TF over GST control); under CCGCCC, 1.28 fold enrichment (6-mer frequency, TF over GST control); under GATGTC, 1.25 fold enrichment (6-mer frequency, TF over GST control).
The same measure, in the same setting: with CCACCC the figure was 1.37 fold enrichment (6-mer frequency, TF over GST control).
On the same count and under the same terms, under TTGGCC stands 1.12 fold enrichment (6-mer frequency, TF over GST control); under GTACCT, 1.57 fold enrichment (6-mer frequency, TF over GST control); under GATGCG, 1.11 fold enrichment (6-mer frequency, TF over GST control).
In the case of CATGGT, the binding signal was 1.35 fold enrichment (6-mer frequency, TF over GST control).
On the same count and under the same terms, under CGCCGC stands 1.26 fold enrichment (6-mer frequency, TF over GST control).
The same measure, in the same setting: under CTGTCA stands 1.16 fold enrichment (6-mer frequency, TF over GST control); under GCCGAC, 1 fold enrichment (6-mer frequency, TF over GST control); under GCACAA, 1.13 fold enrichment (6-mer frequency, TF over GST control).
On the same count and under the same terms, with ACATGT the figure was 1.02 fold enrichment (6-mer frequency, TF over GST control); with CTGGTC, 1.05 fold enrichment (6-mer frequency, TF over GST control).
Regarding CCAAAC, the binding signal is 1.11 fold enrichment (6-mer frequency, TF over GST control).
Still for that read-out and setting: with ACAGGA the figure was 1.15 fold enrichment (6-mer frequency, TF over GST control); with AGTGGC, 1.36 fold enrichment (6-mer frequency, TF over GST control).
In the case of ACAAAC, the binding signal was 1.12 fold enrichment (6-mer frequency, TF over GST control).
On the same count and under the same terms, under CACACG stands 1.07 fold enrichment (6-mer frequency, TF over GST control); under CCCATC, 1.09 fold enrichment (6-mer frequency, TF over GST control); under CCGGTT, 2.09 fold enrichment (6-mer frequency, TF over GST control).
The same measure, in the same setting: under CAAATG stands 1.15 fold enrichment (6-mer frequency, TF over GST control); under CCGGTA, 1.6 fold enrichment (6-mer frequency, TF over GST control); under CATCAC, 1.14 fold enrichment (6-mer frequency, TF over GST control).
Still for that read-out and setting: under CTGTGC stands 1.08 fold enrichment (6-mer frequency, TF over GST control); under GAAGCG, 1.22 fold enrichment (6-mer frequency, TF over GST control); under CAATGC, 1.22 fold enrichment (6-mer frequency, TF over GST control).
As to GTCACA, the binding signal is 1.08 fold enrichment (6-mer frequency, TF over GST control).

The target in the next test is ETV1 (Homo sapiens, UniProt P50549 1-477). The description is as above. As to conditions: protein: recombinant; tags: N-terminal GST; dsDNA, one strand shown. The procedure, abridged: as §1
ETV1, sequence (P50549 whole entry): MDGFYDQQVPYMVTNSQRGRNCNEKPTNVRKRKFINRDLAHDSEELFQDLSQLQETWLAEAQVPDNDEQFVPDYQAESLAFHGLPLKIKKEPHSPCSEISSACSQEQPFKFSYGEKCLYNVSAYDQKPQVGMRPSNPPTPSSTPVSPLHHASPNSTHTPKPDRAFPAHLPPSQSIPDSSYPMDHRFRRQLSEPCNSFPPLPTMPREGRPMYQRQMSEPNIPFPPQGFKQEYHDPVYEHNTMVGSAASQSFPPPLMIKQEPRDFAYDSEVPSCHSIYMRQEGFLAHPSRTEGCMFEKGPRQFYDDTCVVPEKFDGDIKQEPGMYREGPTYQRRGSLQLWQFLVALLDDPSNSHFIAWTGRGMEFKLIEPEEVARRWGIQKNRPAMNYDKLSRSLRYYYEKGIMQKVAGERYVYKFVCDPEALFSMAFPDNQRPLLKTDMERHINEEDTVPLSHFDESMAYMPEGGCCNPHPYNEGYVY
Turning to CGGATG, the binding signal is 1.74 fold enrichment (6-mer frequency, TF over GST control).
Still for that read-out and setting: with CCATAC the figure was 1.15 fold enrichment (6-mer frequency, TF over GST control); with AACAGG, 1.18 fold enrichment (6-mer frequency, TF over GST control); with GTAACA, 1.14 fold enrichment (6-mer frequency, TF over GST control).
Same read-out and setting: under GCGCCT stands 1.17 fold enrichment (6-mer frequency, TF over GST control).
The same measure, in the same setting: with TGTCCG the figure was 1.6 fold enrichment (6-mer frequency, TF over GST control); with GCACAT, 1.1 fold enrichment (6-mer frequency, TF over GST control); with CGGCAT, 1.19 fold enrichment (6-mer frequency, TF over GST control).
With CACTCA, the binding signal was 1.1 fold enrichment (6-mer frequency, TF over GST control).
The same measure, in the same setting: under GTATGC stands 1.12 fold enrichment (6-mer frequency, TF over GST control); under CACAAT, 1.09 fold enrichment (6-mer frequency, TF over GST control).
The same measure, in the same setting: with CGACCG the figure was 1.26 fold enrichment (6-mer frequency, TF over GST control).
Still for that read-out and setting: under CCGCCC stands 1.26 fold enrichment (6-mer frequency, TF over GST control); under GATGTC, 1.3 fold enrichment (6-mer frequency, TF over GST control).
In the case of CCACCC, the binding signal is 1.16 fold enrichment (6-mer frequency, TF over GST control).
The same measure, in the same setting: under TTGGCC stands 1.02 fold enrichment (6-mer frequency, TF over GST control).
On the same count and under the same terms, with GTACCT the figure was 1.27 fold enrichment (6-mer frequency, TF over GST control); with GATGCG, 1.06 fold enrichment (6-mer frequency, TF over GST control); with CATGGT, 1.29 fold enrichment (6-mer frequency, TF over GST control).
The same measure, in the same setting: with CGCCGC the figure was 1.29 fold enrichment (6-mer frequency, TF over GST control).
With CTGTCA, the binding signal was 1.14 fold enrichment (6-mer frequency, TF over GST control).
Still for that read-out and setting: under GCCGAC stands 1.04 fold enrichment (6-mer frequency, TF over GST control); under GCACAA, 1.04 fold enrichment (6-mer frequency, TF over GST control).
Same read-out and setting: with ACATGT the figure was 1.09 fold enrichment (6-mer frequency, TF over GST control); with CTGGTC, 1.07 fold enrichment (6-mer frequency, TF over GST control); with CCAAAC, 1.02 fold enrichment (6-mer frequency, TF over GST control).
The same measure, in the same setting: under ACAGGA stands 1.16 fold enrichment (6-mer frequency, TF over GST control); under AGTGGC, 1.16 fold enrichment (6-mer frequency, TF over GST control); under ACAAAC, 1.12 fold enrichment (6-mer frequency, TF over GST control).
With CACACG, the binding signal was 1.16 fold enrichment (6-mer frequency, TF over GST control).
Still for that read-out and setting: with CCCATC the figure was 1.18 fold enrichment (6-mer frequency, TF over GST control); with CCGGTT, 2.04 fold enrichment (6-mer frequency, TF over GST control).
On the same count and under the same terms, with CAAATG the figure was 1.19 fold enrichment (6-mer frequency, TF over GST control); with CCGGTA, 1.59 fold enrichment (6-mer frequency, TF over GST control); with CATCAC, 1.1 fold enrichment (6-mer frequency, TF over GST control).
On the same count and under the same terms, with CTGTGC the figure was 1.12 fold enrichment (6-mer frequency, TF over GST control).
Take GAAGCG: the binding signal was 1.38 fold enrichment (6-mer frequency, TF over GST control).
With CAATGC, the binding signal is 1.12 fold enrichment (6-mer frequency, TF over GST control).
The same measure, in the same setting: under GTCACA stands 1.06 fold enrichment (6-mer frequency, TF over GST control).

For the origin of these results see PMC7862700, “An all-to-all approach to the identification of sequence-specific readers for epigenetic DNA modifications on cytosine”.
